Measurements as given in PubChem BioAssay (NCI).
About 83,000 compounds went through this panel and 20% of them were active in at least one assay; those are over-represented in the sample as a whole.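 Growth was measured after 48 h exposure to one concentration of compound in 96-well plates. Values under 10 count as active.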 Values without a mark were called inactive. Activity calls are given as the source filed them.

Experiments:
Experiment in all cases: NCI-60 one-dose screen, 48 h (100 = growth as untreated, 0 = no growth, -100 = all killed)
Conditions in all cases: 10 µM unless noted
SR leukemia = system: SR leukemia
RPMI-8226 leukemia = system: RPMI-8226 leukemia
OVCAR-8 ovarian = system: OVCAR-8 ovarian
OVCAR-5 ovarian = system: OVCAR-5 ovarian
OVCAR-4 ovarian = system: OVCAR-4 ovarian
SK-OV-3 ovarian = system: SK-OV-3 ovarian
IGROV1 ovarian = system: IGROV1 ovarian
OVCAR-3 ovarian = system: OVCAR-3 ovarian
HS 578T breast = system: HS 578T breast
NCI/ADR-RES ovarian = system: NCI/ADR-RES ovarian
T-47D breast = system: T-47D breast
BT-549 breast = system: BT-549 breast
MDA-MB-435 melanoma = system: MDA-MB-435 melanoma
SW-620 colon = system: SW-620 colon
MCF7 breast = system: MCF7 breast
HCT-116 colon = system: HCT-116 colon
HCC-2998 colon = system: HCC-2998 colon
KM12 colon = system: KM12 colon

| SMILES | growth (SR leukemia) | growth (RPMI-8226 leukemia) | growth (OVCAR-8 ovarian) | growth (OVCAR-5 ovarian) | growth (OVCAR-4 ovarian) | growth (SK-OV-3 ovarian) | growth (IGROV1 ovarian) | growth (OVCAR-3 ovarian) | growth (HS 578T breast) | growth (NCI/ADR-RES ovarian) | growth (T-47D breast) | growth (BT-549 breast) | growth (MDA-MB-435 melanoma) | growth (SW-620 colon) | growth (MCF7 breast) | growth (HCT-116 colon) | growth (HCC-2998 colon) | growth (KM12 colon) |
| --- | --- | --- | --- | --- | --- | --- | --- | --- | --- | --- | --- | --- | --- | --- | --- | --- | --- | --- |
| C#CC(O)c1ccccc1 (stereo not drawn) | 106% | 104% | 103% | 101% | 105% | 103% | 108% | 106% | 107% | 107% | 99.9% | 106% | 108% | 102% | 99.1% | 102% | 125% |  |
| CN(C)c1ccc2nc3ccc(=[N+](C)C)cc-3oc2c1 | 60.3% | 45.6% | 8.48% (active) | -12.3% (active) | -76% (active) | 61.3% | 5.34% (active) | -10.6% (active) | 101% | 66.3% | 14.4% | 63.2% | 55.1% | 9.01% (active) | -30.4% (active) | 6.48% (active) | 43.3% | 35.1% |
| NNC(=O)c1ccccc1N | 156% | 88.9% | 107% | 89.8% | 106% | 114% | 127% | 124% | 117% | 105% | 103% | 121% | 114% | 103% | 101% | 99.3% | 112% | 105% |
| Clc1cccc(Cl)c1CSc1nc2ccccc2n2cccc12 | 71.9% | 96.1% | 104% | 106% | 70.4% | 88.6% | 76.4% | 92.5% | 113% | 101% | 25.1% | 98.7% | 66.8% | 97% | 17% | 86.9% | 109% | 84.4% |
| CCCC(=O)CC(=O)c1ccccc1 | 107% | 103% | 93.6% | 101% | 112% | -20% (active) | 108% | 99.4% | 106% | 100% | 96.1% | 101% | 110% | 105% | 97.2% | 94.8% | 99.1% | 102% |
| Nc1ccc(F)cc1F | 107% | 102% | 116% | 96.3% | 123% | 116% | 105% | 116% | 108% | 108% | 101% | 103% | 107% | 106% | 96% | 88.5% | 113% | 108% |
| CC(=O)N(CCCCCCN(C(C)=O)C(C)=O)C(C)=O | 99.6% [100 µM] | 107% [100 µM] | 107% [100 µM] | 110% [100 µM] | 101% [100 µM] | 114% [100 µM] | 108% [100 µM] | 113% [100 µM] | 105% [100 µM] | 105% [100 µM] | 101% [100 µM] | 98.4% [100 µM] | 98.5% [100 µM] | 108% [100 µM] | 87.8% [100 µM] | 101% [100 µM] | 114% [100 µM] | 99.2% [100 µM] |
| O=C(c1ccc(Cl)cc1)N1CCCCC1 | 96.9% | 102% | 106% | 102% | 113% | 105% | 105% | 112% | 23.2% | 102% | 91.5% | 105% | 101% | 99.8% | 92.9% | 99.9% | 107% |  |
| CC(=O)NNC(=S)/N=C\C(C(=O)c1ccccc1)=C(/O)c1ccccc1 | 102% | 104% | 102% | 97.2% | 114% | 91.8% | 95% | 109% | 106% | 99% | 87.8% | 92.7% | 109% | 110% | 93.6% | 96.5% | 102% | 99.4% |
| CC(=O)NCNC(C)=O | 85.3% | 97% | 98% | 105% | 110% | 113% | 113% | 120% | 111% | 111% | 108% | 100% | 107% | 107% | 94% | 104% | 113% | 117% |
| O=C(O)c1cc(I)ccc1O | 103% | 107% | 109% | 97.5% | 107% | 103% | 114% | 116% | 111% | 98% | 112% | 85.9% | 100% | 116% | 95.7% | 111% | 95.1% | 108% |
| C/C=C/C1OCC(CC)C(CCC)O1 (stereo not drawn) | 102% | 94.5% | 103% | 98.7% | 110% | 108% | 104% | 106% | 107% | 108% | 107% | 108% | 107% | 105% | 95.8% | 103% | 124% |  |
| O=C1NC(=O)C(c2ccccc2)O1 (stereo not drawn) | 93.3% | 99.5% | 102% | 106% | 98.2% | 96.6% | 108% | 117% | 117% | 97.8% | 83.8% | 99.6% | 104% | 111% | 105% | 98.1% | 105% | 112% |
| CCCCCCCCCc1ccc(OC(C)=O)cc1 | 102% | 91.8% | 101% | 105% | 107% | 119% | 111% | 108% | 96.3% | 119% | 108% | 112% | 109% | 102% | 102% | 110% | 113% | 106% |
| N#Cc1ccc(OC(=O)Nc2c(Cl)cc(Cl)cc2Cl)cc1 | 101% | 107% | 105% | 103% | 109% | 99.7% | 98.7% | 112% | 106% | 111% | 91.6% | 113% | 96.4% | 118% | 100% | 101% | 110% | 107% |
| COc1ccc(Nc2cc(Cl)ccc2C(=O)O)cn1 | 109% | 90.6% | 103% | 107% | 103% | 97.3% | 115% | 94.5% | 95.8% | 109% | 110% | 122% | 122% | 103% | 98.4% | 102% | 110% | 99.2% |
| Cc1ccc[n+](CCC(N)=O)c1 | 59.8% | 102% | 103% | 93.8% | 87.4% | 94.7% | 98.7% | 111% | 87.3% | 97.4% | 91.7% | 110% | 101% | 96.7% | 94.3% | 115% | 93.1% | 91.1% |
